Measurements published in PubChem BioAssay AID1159580 (chemical genetic matrix, 2015).
“And” between values parts separate entries of the source, which are not always exact repeats. Equal values may be shown once. The whole screen tested about 5,500 compounds, of which about 2,000 (36%) were called active. Another 18% or so got no clear call; they are omitted. No stated cut-off is given here; in the data, active means normalized growth mostly below about 0.91 (no sharp cut-off); inconclusive means no clear call, values can overlap the other calls; inactive means mostly above about 0.92. This is one part of the list.

Assay: chemical genetic growth profiling, strain panel (AID 1159580);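 further: tested at 20 µM; growth read once vehicle control cultures reached saturation at 30 °C; 1 = growth at the plate median or of vehicle wells; lower values mean less growth of the strain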
Settings: S. cerevisiae deletion strains, growth OD

Measured: normalized growth

C=NC(C(=O)NC1C(=O)N2C1SC(C)(C)C2C(=O)O)c1ccccc1 (configuration not stated)
inactive: locus YAL013W, strain DEP1, active compounds read low 1.01 | locus YAL021C, strain ccr4, active compounds read low 0.991 | locus YAL026C, strain drs2, active compounds read low 0.994 | locus YAL030W, strain snc1, active compounds read low 1 | locus YBL061C, strain skt5, active compounds read low 1.02 | locus YBR009C, strain hhf1, active compounds read low 0.994 | locus YBR021W, strain FUR4, active compounds read low 0.999 | locus YBR023C, strain chs3, active compounds read low 0.995 | locus YBR171W, strain sec66, active compounds read low 1.02 | locus YBR229C, strain ROT2, active compounds read low 1 | locus YBR231C, strain swc5, active compounds read low 1.02 | locus YBR279W, strain paf1, active compounds read low 1 | locus YCL011C, strain gbp2, active compounds read low 0.989 | locus YCL016C, strain dcc1, active compounds read low 0.986 | locus YCL029C, strain bik1, active compounds read low 1.02 | locus YCL061C, strain MRC1, active compounds read low 0.991 | locus YCL069W, strain vba3, active compounds read low 1.01 | locus YCR088W, strain abp1, active compounds read low 1 | locus YDL005C, strain med2, active compounds read low 0.998 | locus YDL035C, strain GPR1, active compounds read low 1.01 | locus YDL040C, strain nat1, active compounds read low 1.01 | locus YDL074C, strain BRE1, active compounds read low 0.986 | locus YDL101C, strain DUN1, active compounds read low 1.01 | locus YDL134C, strain PPH21, active compounds read low 1.01 | locus YDL185W, strain tfp1, active compounds read low 1.01 | locus YDL192W, strain arf1, active compounds read low 1.01 | locus YDR001C, strain nth1, active compounds read low 0.989 | locus YDR069C, strain doa4, active compounds read low 1.03 | locus YDR101C, strain arx1, active compounds read low 1 | locus YDR137W, strain rgp1, active compounds read low 1.01 | locus YDR150W, strain NUM1, active compounds read low 1.01 | locus YDR159W, strain sac3, active compounds read low 1.07 | locus YDR162C, strain NBP2, active compounds read low 1.03 | locus YDR195W, strain ref2 1 | locus YDR297W, strain sur2, active compounds read low 1.03 | locus YDR318W, strain mcm21, active compounds read low 1.02 | locus YDR334W, strain swr1, active compounds read low 1 | locus YDR335W, strain msn5, active compounds read low 0.983 | locus YDR388W, active compounds read low 1 | locus YDR392W, strain spt3, active compounds read low 0.867 | locus YDR502C, strain sam2, active compounds read low 1.02 | locus YEL003W, strain gim4, active compounds read low 1 | locus YEL037C, strain rad23, active compounds read low 0.994 | locus YEL061C, strain CIN8 (second series), active compounds read low 0.995 | locus YEL061C, strain CIN8, active compounds read low 1 | locus YER015W, strain faa2, active compounds read low 0.978 | locus YER016W, strain bim1, active compounds read low 1.01 | locus YER110C, active compounds read low 1.01 | locus YER111C, strain swi4, active compounds read low 1 | locus YER155C, strain BEM2 (second series), active compounds read low 1.03 | locus YER155C, strain BEM2, active compounds read low 1 | locus YER167W, strain BCK2, active compounds read low 1.02 | locus YFR010W, strain ubp6, active compounds read low 0.993 | locus YGL078C, strain dbp3, active compounds read low 1 | locus YGL086W, strain mad1, active compounds read low 1.02 | locus YGL167C, strain pmr1, active compounds read low 0.992 | locus YGL173C, strain kem1, active compounds read low 1.01 | locus YGL227W, strain vid30, active compounds read low 0.996 | locus YGL240W, strain doc1, active compounds read low 1.04 | locus YGL248W, strain PDE1, active compounds read low 1.02 | locus YGL253W, strain hxk2, active compounds read low 1.01 | locus YGR078C, strain PAC10, active compounds read low 1.01 | locus YGR135W, strain pre9, active compounds read low 1.01 | locus YGR229C, strain SMI1, active compounds read low 0.977 | locus YGR252W, strain gcn5, active compounds read low 1.07 | locus YHR013C, strain ard1, active compounds read low 0.973 | locus YHR027C, strain rpn1, active compounds read low 0.992 | locus YHR030C, strain SLT2, active compounds read low 1.01 and 1 | locus YHR079C, strain IRE1 (second series), active compounds read low 1.01 | locus YHR079C, strain IRE1, active compounds read low 1 | locus YHR094C, strain hxt1, active compounds read low 1.01 | locus YHR129C, strain ARP1, active compounds read low 1.01 | locus YHR142W, strain chs7, active compounds read low 0.994 | locus YHR200W, strain rpn10, active compounds read low 1.03 | locus YIL066C, strain RNR3, active compounds read low 1.01 | locus YIL073C, strain SPO22, active compounds read low 1.07 | locus YIL125W, strain kgd1, active compounds read low 1.01 | locus YIR030C, strain dcg1, active compounds read low 1.02 | locus YJL092W, strain hpr5, active compounds read low 0.994 | locus YJL095W, strain BCK1 (second series), active compounds read low 1 | locus YJL095W, strain BCK1, active compounds read low 1.01 and 0.995 | locus YJL115W, strain asf1, active compounds read low 0.973 | locus YJL129C, strain trk1, active compounds read low 0.991 | locus YJL134W, strain LCB3, active compounds read low 1.01 | locus YJL154C, strain vps35, active compounds read low 1 | locus YJL164C, strain tpk1, active compounds read low 0.977 | locus YJL166W, strain qcr8, active compounds read low 1.02 | locus YJL168C, strain set2, active compounds read low 1.01 | locus YJL187C, strain SWE1 (second series), active compounds read low 1.01 | locus YJL187C, strain SWE1, active compounds read low 1.02 | locus YJR043C, strain POL32, active compounds read low 0.992 | locus YJR066W, strain TOR1, active compounds read low 0.988
